A selection: hits, their analogues and other compounds. The true share with any hit is near 4.6%.
proKLK7 act: activates the human kallikrein-7 zymogen. P49862. purified proKLK7, EDANS-DABCYL substrate fluorescence; 100% is mature enzyme control, 0% vehicle. activation, % at 7 µM. actives 0.9% (n = 370,000). AID 652039;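 active = activation above the mean of all tested compounds plus 3 SD, computed per campaign excluding outliers beyond control limits, cut at about 13% in these data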
FAS-TE inh: inhibitors of human fatty acid synthase thioesterase domain; P49327; recombinant FAS-TE, OMFH fluorogenic substrate, fluorescence endpoint; inhibition, % at 15 µM; actives 0.67% (n = 360,000); AID 602261;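 active = compounds whose normalised, plate-corrected inhibition of enzyme fluorescence in the single-dose primary screen is 50% or more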;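 also: 0% = DMSO with enzyme and 100% = substrate without enzyme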
ADAM17 inh: inhibitors of human ADAM17 | P78536 | recombinant ADAM17, EDANS/DABCYL FRET peptide cleavage | inhibition, % at 6.95 µM | actives 0.83% (n = 370,000) | AID 720648;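 active = inhibition above the mean of compounds lying between control limits plus 3 SD, set per campaign, cut at about 8.5% in these data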;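 also: 0% = DMSO-only wells as the low control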
Target sequence (P78536 215-824 limits assumed): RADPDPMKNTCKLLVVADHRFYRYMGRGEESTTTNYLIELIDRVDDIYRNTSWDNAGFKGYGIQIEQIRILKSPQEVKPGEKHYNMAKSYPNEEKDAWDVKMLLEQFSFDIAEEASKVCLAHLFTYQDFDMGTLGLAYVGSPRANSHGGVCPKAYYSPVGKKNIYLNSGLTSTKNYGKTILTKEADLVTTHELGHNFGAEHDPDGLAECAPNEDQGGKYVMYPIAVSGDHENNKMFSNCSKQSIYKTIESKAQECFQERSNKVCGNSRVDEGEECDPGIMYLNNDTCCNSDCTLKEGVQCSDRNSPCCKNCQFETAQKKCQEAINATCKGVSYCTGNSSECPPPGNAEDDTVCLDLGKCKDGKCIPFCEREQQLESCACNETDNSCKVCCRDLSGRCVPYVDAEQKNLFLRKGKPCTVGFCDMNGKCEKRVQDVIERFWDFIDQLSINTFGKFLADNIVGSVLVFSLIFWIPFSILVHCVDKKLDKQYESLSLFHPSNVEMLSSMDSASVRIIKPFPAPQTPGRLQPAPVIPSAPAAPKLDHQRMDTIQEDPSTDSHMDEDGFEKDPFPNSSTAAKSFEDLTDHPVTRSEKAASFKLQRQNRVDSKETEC
NR3A LBD binder: modulators (binders) of human NR3A ligand-binding domain; NR3A LBD differential scanning fluorimetry, Tm shift; 0% = protein alone, 100% = glycine-bound protein; Tm shift relative to glycine control, % at 25 µM; actives 2.5% (n = 340,000); AID 1259313;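 active = melting temperature shift of at least 10% of the positive control shift, at one fixed dose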
ADAM10 inh: inhibits human ADAM10 | O14672 | recombinant ADAM10, EDANS/DABCYL FRET peptide cleavage, 3 h | inhibition, % at 7 µM | actives 0.62% (n = 370,000) | AID 720582;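 active = inhibition above a per-campaign cutoff equal to the mean of compounds falling between control-based bounds plus 3 SD, cut at about 20% in these data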;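 also: 0% = DMSO wells while the 100% control is not disclosed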
FAS-TE conf: FAS thioesterase (human) inhibition, confirmation. shares compounds with FAS-TE inh. recombinant FAS-TE, OMFH fluorogenic substrate, fluorescence. inhibition, % at 15 µM. actives 45% (n = 2,300). AID 624325;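 active = compounds inhibiting the enzyme by at least 50% at 15 µM in any one of the replicates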;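 also: 0% = enzyme with DMSO only and 100% = wells lacking enzyme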
An asterisk follows results filed as active; i = inactive; x = no result shown.

SMILES	proKLK7 act	FAS-TE inh	ADAM17 inh	NR3A LBD binder	ADAM10 inh	FAS-TE conf
COC(=O)c1cc2c(c3c4cc(F)ccc4n(S(=O)(=O)c4ccc(C)cc4)c13)C(=O)N(C)C2	-1.0	x	-2.0	x	-4.0	x
CCOc1ccc(-c2ccc(NS(=O)(=O)c3cc([N+](=O)[O-])c(C)c([N+](=O)[O-])c3)cc2)nn1	0.2	83.5*	0.7	2.6	3.9	83.4*
CCOc1ccc(S(=O)(=O)Nc2ccc(C(=O)N/N=C/c3c(C)nn(-c4ccccc4)c3N3CCCC3)cc2)cc1	-11.2	54.6*	0.6	4.7	-8.3	0.1
COc1ccc(/C=N/Nc2nc(-c3cccnc3)nc3ccccc23)cc1OC	-4.8	-2.0	-24.4	-18.4	-54.3	x
CC(C)(C)NC(=O)CC1C[C@H](C(=O)N2CCOCC2)[C@@]2(CCC3CCCC3)c3[nH]c4ccccc4c3CCN2C1=O (stereo partly specified)	0.4	80.7*	1.6	-3.4	2.9	76.0*
CC(C)c1cc(C(C)C)c(S(=O)(=O)N2CCC(C(=O)NCC3COCCO3)CC2)c(C(C)C)c1 (stereo unspecified)	0.1	x	3.8	x	-2.6	x
O=C(Nc1cc(S(=O)(=O)N2CCOCC2)ccc1O)c1ccc2c(c1)S(=O)(=O)c1ccccc1C2=O	-0.6	57.4*	-3.5	5.5	0.8	30.5
C=CCN1C(=O)[C@H](CC(=O)N2CCOCC2)[C@@]2(C(=O)OCC)CCCC=C12	-0.2	x	-4.1	x	-4.3	x
CC(C)CNC(=O)OCc1cn(Cc2ccc(F)c(F)c2)nn1	-0.8	x	-0.3	x	3.6	x
O=C(Cc1ccc(S(=O)(=O)N2CCOCC2)s1)N1CCN(S(=O)(=O)c2ccccc2[N+](=O)[O-])CC1	0.2	87.3*	-3.0	0.3	-5.7	83.3*
COc1cccc(OCCOc2ccc(/C=C3/SC(=S)NC3=O)cc2)c1	-0.2	67.7*	-1.2	10.3*	4.8	39.8
CN1CCCCC(NC(=O)CCCl)C1=O (stereo unspecified)	-0.4	x	-4.2	x	-9.9	x
O=C(Nc1ccccc1Cl)N1CCN(c2ccc3nnc(-c4ccccc4)n3n2)CC1	x	3.5	x	-11.5	x	x
O=C(Nc1ccc(Cl)cc1)c1csc(-c2ccccc2)n1	-0.6	61.3*	-1.2	-5.7	3.8	58.8*
CC(C)N1CCc2c(sc(NC(=O)c3ccc([N+](=O)[O-])o3)c2C(N)=O)C1	0.1	59.5*	4.4	x	5.3	71.5*
Cc1ccc(C)c(CN2C(=O)c3ccccc3S(=O)c3ccc(C(=O)N4CCN(c5ccccn5)CC4)cc32)c1 (stereo unspecified)	-0.2	72.0*	6.1	-0.3	15.3	38.1
COc1ccc(Oc2c(-c3ccc(O)cc3O)n[nH]c2C)cc1	0.0	-152.5	3.6	9.7	2.5	x
Cc1ccc2nc(/N=C(\N)NC(=O)N3c4ccccc4Sc4ccccc43)nc(C)c2c1	0.1	55.2*	-4.8	-1.5	-8.5	-4.7
Cc1c(C(=O)Nc2ccc(-c3nnc4n3CCCCC4)cc2)oc2c1ccc1ccccc12	-1.7	78.0*	-4.0	-11.7	-7.4	6.2
O=C(COC(=O)c1cc([N+](=O)[O-])ccc1N1CCOCC1)NCc1ccc(Cl)cc1Cl	0.8	92.6*	1.6	-4.6	-6.6	93.1*
COc1ccc(-c2cc3ccc(OCC(N)=O)cc3oc2=O)cc1OC	0.8	-7.5	-8.5	0.3	-27.6	x
O=C(CN1C(=O)CSc2cc(S(=O)(=O)N3CCCCCC3)ccc21)NCCc1ccccc1	-0.2	50.3*	-4.6	1.3	-1.4	8.5
Cc1nn(-c2ccccn2)c2c1C(c1ccccc1Cl)C1=C(N2)c2ccccc2C1=O (stereo unspecified)	-0.1	53.0*	4.6	-9.4	2.1	3.3
CS(=O)(=O)c1ccc(-c2csc(C(O)c3cccc(Cl)c3)n2)cc1 (stereo unspecified)	-1.1	52.3*	-2.5	x	-2.0	17.3
Cc1ccc(C)c(S(=O)(=O)N2CCN(C(=O)Cc3ccc(S(=O)(=O)N4CCOCC4)s3)CC2)c1	0.6	69.4*	-2.1	0.4	-3.0	63.0*
CCN(CC)C(=O)C1CCCN(c2ccc([N+](=O)[O-])cc2/C=N/NC(=O)c2ccc([N+](=O)[O-])cc2)C1 (stereo unspecified)	-0.2	43.7	-1.1	-4.7	-18.1	x
